An excerpt weighted towards active compounds, which were near 3.6% of everything screened.
mHTT-CaM PPI inh = inhibitors of human mutant huntingtin-calmodulin interaction | P42858 | AlphaScreen His-mHTT/GST-CaM binding, luminescence | 3.6% of 190,000 active | inhibition, % at 15 µM;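 further: 0% = both proteins with DMSO and 100% = one protein alone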
Pf apPOL inh = Pf-apPOL DNA polymerase inhibition. Recombinant Pf-apPOL, molecular beacon fluorescence, 1.5 h. inhibition, % at 10 µM. 0.25% of 210,000 active
Numbers without * were called inactive; ! = not active in a repeat. No stated cut-off is given here; in the data, active means inhibition above about 50%; inactive means the rest.

CN(C)c1cccc(C(=O)N2CCC(CCOCc3cccc(F)c3)CC2)c1 was read as mHTT-CaM PPI inh 48 and Pf apPOL inh -6.
Cc1ccc(C(=O)N2CCCC2c2cc(C)no2)cc1 (configuration not stated) was read as mHTT-CaM PPI inh -2 and Pf apPOL inh -8.
C[C@H](c1ccccc1)N1C[C@@H](COCc2ccccc2)Oc2cc(N3CC[C@H](O)C3)ccc2S1(=O)=O was read as mHTT-CaM PPI inh 78* and Pf apPOL inh -2.
Screening O=C(O)C1Nc2cc(Cl)cc(Cl)c2C2C=CCC12 (configuration not stated) returned mHTT-CaM PPI inh 99* and Pf apPOL inh -1.
Screening Cc1cccc(C2CC(c3ccc(F)cc3)Nc3nc(N)nn32)c1 (configuration not stated) returned mHTT-CaM PPI inh 7 and Pf apPOL inh 0.
O=C1C(=Cc2ccccc2Cl)CSC1=Cc1ccccc1Cl was read as Pf apPOL inh 4.
`O=C(O)CN(c1ccc(Cl)c(Cl)c1)S(=O)(=O)c1ccccc1` gave mHTT-CaM PPI inh 6 and Pf apPOL inh 4.
Screening Cc1cccc(-n2cc(C3CCN(C(=O)NCc4ccco4)CC3)cn2)c1 returned mHTT-CaM PPI inh 24 and Pf apPOL inh -3.
Screening CCCCNC(=O)[C@@H]1CC=C[C@@H]2CCN(Cc3ccc(Cl)c(Cl)c3)C(=O)[C@@H]21 returned mHTT-CaM PPI inh 25 and Pf apPOL inh -15.
CC(/C=C/c1ccc(F)cc1)=C\C(=O)O was read as mHTT-CaM PPI inh -1 and Pf apPOL inh -4.
N=C1S/C(=C\c2ccc(-c3ccc(F)c(Cl)c3)o2)C(=O)N1c1nonc1N was read as mHTT-CaM PPI inh 51* and Pf apPOL inh 0.
COc1ccc(-c2csc(=Nc3ccc(F)cc3)n2CCO)cc1F was read as mHTT-CaM PPI inh 53* and Pf apPOL inh -2.
For Cn1cnc2ccc(-c3noc(CCc4c[nH]c5ccccc45)n3)cc21 the results were mHTT-CaM PPI inh 76* and Pf apPOL inh -3.
`CCC(=O)Oc1ccc2c(=O)c(-c3ccc(Cl)cc3)c(C)oc2c1` gave mHTT-CaM PPI inh -2 and Pf apPOL inh 2.
For O=C(c1ccccc1F)N1CCC(Cn2ccnc2)CC1 the results were mHTT-CaM PPI inh -7 and Pf apPOL inh -2.
Screening Cc1ccccc1NC(=O)CSc1nccn1-c1cccc(C(=O)Nc2ccccc2)c1 returned mHTT-CaM PPI inh 60* and Pf apPOL inh -7.
Screening CC(C)Cc1ccc(S(=O)(=O)Nc2cccnc2)cc1 returned mHTT-CaM PPI inh -22 and Pf apPOL inh -4.
`O=C1C=CC(=O)N1c1cc(Sc2ccc(F)cc2)cc([N+](=O)[O-])c1` gave mHTT-CaM PPI inh 85* and Pf apPOL inh 5.
COc1ccc(-c2cc3nc4c(c(=O)n3[nH]2)CCN(C(=O)c2ccc(C)c(F)c2)C4)cc1 was read as mHTT-CaM PPI inh 32 and Pf apPOL inh 3.
Screening O=S(=O)(Nc1nccs1)c1ccc(N=Cc2cc(Cl)cc(Cl)c2O)cc1 returned mHTT-CaM PPI inh 11 and Pf apPOL inh -2.
Cc1ccc(C(=O)NN(C)C)o1 was read as mHTT-CaM PPI inh -3.
`COc1ccc(/C=C2\C(=O)c3ccc(C(=O)O)cc3C2=O)cc1OC` gave mHTT-CaM PPI inh 3 and Pf apPOL inh -10.
O=C1[C@H](Cc2ccccc2)NC/C=C\C[C@@H](c2ccc(Cl)cc2)N1Cc1ccccc1 was read as mHTT-CaM PPI inh 93* and Pf apPOL inh -3.
COc1cc(C2C(C(N)=O)=C(C)Nc3nc(SCc4ccccc4)nn32)cc(OC)c1OC (configuration not stated) was read as mHTT-CaM PPI inh 3 and Pf apPOL inh -7.
Screening Cc1ccccc1C(=O)N1CCCC(c2ccnc(-c3ccccc3)n2)C1 (configuration not stated) returned mHTT-CaM PPI inh -2 and Pf apPOL inh -3.
For O=C(c1ccccc1)N1CCN(c2ccc(F)cc2[N+](=O)[O-])CC1 the results were mHTT-CaM PPI inh 10 and Pf apPOL inh -6.
`CN(C)c1ccc(NC(=O)c2ccc(Cl)c(Cl)c2)cc1` gave mHTT-CaM PPI inh 15 and Pf apPOL inh -3.
For CC(C)(C)c1ccc(C=C2SC(=S)N(CCC(=O)O)C2=O)cc1 the results were mHTT-CaM PPI inh 34 and Pf apPOL inh 1.
O=S(=O)(c1cc(Cl)ccc1Cl)n1nnc2ccccc21 was read as mHTT-CaM PPI inh 57* and Pf apPOL inh 0.
For CC(C)(C)C1=CC(=NS(=O)(=O)c2ccc(F)cc2)C=C(C(C)(C)C)C1=O the results were mHTT-CaM PPI inh 1 and Pf apPOL inh -6.
`N#CC1=C(N)Oc2n[nH]c(-c3ccc4c(c3)OCO4)c2C1c1ccc2c(c1)OCO2` (configuration not stated) gave mHTT-CaM PPI inh 26 and Pf apPOL inh -14.
For O=C1CCN(CCc2ccccc2)CCN1[C@H](CSc1ccccc1)c1ccccc1 the results were mHTT-CaM PPI inh 100* and Pf apPOL inh 0.
`Cc1ccc(-c2nc(C)c(C(=O)N3CCC(CC(=O)N4CCOCC4)CC3)s2)cc1` gave mHTT-CaM PPI inh 4 and Pf apPOL inh -6.
Screening O=C(c1cc(F)c(F)cc1Cl)N1CCN(c2ccc([N+](=O)[O-])c3cccnc23)CC1 returned mHTT-CaM PPI inh 50* and Pf apPOL inh -3.
`CCc1ccc(S(=O)(=O)N=C2C=CC(=O)C=C2)cc1` gave mHTT-CaM PPI inh 48 and Pf apPOL inh -2.
`O=C(CN1CCN(C(=O)c2cc(-c3ccco3)[nH]n2)CC1)c1ccco1` gave mHTT-CaM PPI inh 60* and Pf apPOL inh 73*.
Screening COc1ccc(NC(=O)C2=C(C)NC(=O)NC2c2cccs2)c(OC)c1 (configuration not stated) returned mHTT-CaM PPI inh 2 and Pf apPOL inh 0.
For COc1ccc(-c2nc(-c3ccccc3C)no2)cc1OC the results were mHTT-CaM PPI inh -6 and Pf apPOL inh 1.
O=C(Cc1c(F)cccc1Cl)Nc1nnc(C2CC(=O)N(c3ccccc3)C2)o1 (configuration not stated) was read as mHTT-CaM PPI inh 64* and Pf apPOL inh 4.
c1ccc(C2Nc3ccccc3C3OCCC23)cc1 (configuration not stated) was read as mHTT-CaM PPI inh -1 and Pf apPOL inh 0.
Cc1cccc(N2CCN(C(=O)c3ccc(Cl)cc3)CC2)c1C was read as mHTT-CaM PPI inh -5 and Pf apPOL inh -9.
COc1ccc(-c2nc3cccnc3n2C2CCN(C(=O)Nc3cccc(C)c3)C2)cc1 (configuration not stated) was read as mHTT-CaM PPI inh 62* and Pf apPOL inh -2.
`COc1ccc(C)cc1C1=C/C(=C\c2ccc(C)o2)C(=O)O1` gave mHTT-CaM PPI inh 61* and Pf apPOL inh 3.
CCCCC(=O)Nc1ccc(NC(=O)c2ccc(OCC)c(Br)c2)cc1OC was read as mHTT-CaM PPI inh 1 and Pf apPOL inh -5.
Screening Cc1ccc(NCN2C(=O)c3ccc([N+](=O)[O-])cc3C2=O)cc1 returned Pf apPOL inh -3.
`O=C(NC(Nc1ccccc1)C(Cl)(Cl)Cl)c1ccc([N+](=O)[O-])cc1` (configuration not stated) gave mHTT-CaM PPI inh 31 and Pf apPOL inh 0.
CN(C)CCNC(=O)CN1C(=O)/C(=C/c2ccc(Cl)cc2)Sc2ccccc21 was read as mHTT-CaM PPI inh 20 and Pf apPOL inh 5.
For N#CCCNCC1COc2ccccc2O1 (configuration not stated) the results were mHTT-CaM PPI inh 0 and Pf apPOL inh -3.
`O=C(Nc1ccccc1)Nc1nccs1` gave mHTT-CaM PPI inh 2 and Pf apPOL inh -6.
For O=C(CN1C(=O)NC2(CCCCC2)C1=O)NCCCc1ccccc1 the results were mHTT-CaM PPI inh 1 and Pf apPOL inh -3.

Screens as filed in PubChem.
